# Source: publication PMC7862700, “An all-to-all approach to the identification of sequence-specific readers for epigenetic DNA modifications on cytosine”
# Assays:
# Test in all cases: DAPPL (digital affinity profiling via proximity ligation, sequencing); 10 mM Tris-HCl pH 7.5, 50 mM NaCl, 1 mM DTT, 4% glycerol, room temperature, 30 min; GST-TFs on glutathione beads, 16-mer random dsDNA library, 0.1% formaldehyde crosslink after washing; high values mean tight binding
# [1] = target: T1, FLI1 (Homo sapiens, UniProt Q01543 1-452); settings: protein: recombinant; tags: N-terminal GST; dsDNA, one strand shown
# T1 sequence: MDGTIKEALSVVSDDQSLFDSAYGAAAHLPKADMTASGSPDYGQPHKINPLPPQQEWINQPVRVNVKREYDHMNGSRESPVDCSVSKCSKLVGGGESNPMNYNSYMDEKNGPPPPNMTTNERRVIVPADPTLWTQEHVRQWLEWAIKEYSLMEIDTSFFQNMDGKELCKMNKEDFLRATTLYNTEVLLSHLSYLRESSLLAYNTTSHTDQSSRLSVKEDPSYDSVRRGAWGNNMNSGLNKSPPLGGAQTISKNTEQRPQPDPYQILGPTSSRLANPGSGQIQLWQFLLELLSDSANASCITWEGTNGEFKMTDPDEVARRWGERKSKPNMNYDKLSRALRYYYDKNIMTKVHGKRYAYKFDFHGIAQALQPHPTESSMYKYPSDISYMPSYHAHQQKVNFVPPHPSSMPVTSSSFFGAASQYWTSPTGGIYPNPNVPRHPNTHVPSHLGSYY
# Procedure, shortened: (§1)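 Pools of DNA-barcoded human transcription factors, expressed in yeast as GST fusions on glutathione beads and combined with a tag-only sample, were incubated with 200 nmole of a 16-mer random double-stranded DNA library. Incubation took 30 min at room temperature in Tris/NaCl/DTT/glycerol buffer and was followed by washing, 0.1% formaldehyde crosslinking, proximity ligation (BsaI/T4 ligase, 1 h, 37 °C), PCR amplification and sequencing on an Illumina NextSeq500. Binding signal is the ratio of a hexamer's read frequency for a factor to its frequency for the tag-only sample.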
# [2] = target: T2, ELK1 (Homo sapiens, UniProt P19419 1-428); settings: protein: recombinant; tags: N-terminal GST; dsDNA, one strand shown
# T2 sequence: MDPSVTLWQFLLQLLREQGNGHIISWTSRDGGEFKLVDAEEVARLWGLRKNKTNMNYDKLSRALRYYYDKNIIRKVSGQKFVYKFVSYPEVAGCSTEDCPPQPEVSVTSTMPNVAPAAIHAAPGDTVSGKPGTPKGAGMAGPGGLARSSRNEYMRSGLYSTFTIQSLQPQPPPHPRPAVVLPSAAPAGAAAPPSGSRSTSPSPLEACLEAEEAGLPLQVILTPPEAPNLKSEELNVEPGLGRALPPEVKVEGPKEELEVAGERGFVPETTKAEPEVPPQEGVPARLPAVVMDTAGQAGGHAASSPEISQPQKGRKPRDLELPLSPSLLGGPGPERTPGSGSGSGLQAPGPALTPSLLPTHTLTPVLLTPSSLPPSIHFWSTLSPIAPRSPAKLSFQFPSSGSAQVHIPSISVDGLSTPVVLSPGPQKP
# Procedure, shortened: as §1
# [3] = target: T3, GABPA (Homo sapiens, UniProt Q06546 1-454); settings: protein: recombinant; tags: N-terminal GST; dsDNA, one strand shown
# T3 sequence: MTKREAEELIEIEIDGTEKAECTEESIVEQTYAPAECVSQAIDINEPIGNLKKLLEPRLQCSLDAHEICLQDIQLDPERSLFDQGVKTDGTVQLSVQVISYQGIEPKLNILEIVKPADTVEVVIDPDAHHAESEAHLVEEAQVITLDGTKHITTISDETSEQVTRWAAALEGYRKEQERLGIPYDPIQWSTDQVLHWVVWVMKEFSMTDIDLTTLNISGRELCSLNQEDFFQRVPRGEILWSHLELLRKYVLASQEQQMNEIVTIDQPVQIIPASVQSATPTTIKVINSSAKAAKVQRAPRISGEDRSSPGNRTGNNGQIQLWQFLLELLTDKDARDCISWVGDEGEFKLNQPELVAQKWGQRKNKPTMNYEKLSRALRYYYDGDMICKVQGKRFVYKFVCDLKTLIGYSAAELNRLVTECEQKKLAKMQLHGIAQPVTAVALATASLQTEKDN
# Procedure, shortened: as §1
# [4] = target: T4, ERG (Homo sapiens, UniProt P11308 1-479); settings: protein: recombinant; tags: N-terminal GST; dsDNA, one strand shown
# T4 sequence: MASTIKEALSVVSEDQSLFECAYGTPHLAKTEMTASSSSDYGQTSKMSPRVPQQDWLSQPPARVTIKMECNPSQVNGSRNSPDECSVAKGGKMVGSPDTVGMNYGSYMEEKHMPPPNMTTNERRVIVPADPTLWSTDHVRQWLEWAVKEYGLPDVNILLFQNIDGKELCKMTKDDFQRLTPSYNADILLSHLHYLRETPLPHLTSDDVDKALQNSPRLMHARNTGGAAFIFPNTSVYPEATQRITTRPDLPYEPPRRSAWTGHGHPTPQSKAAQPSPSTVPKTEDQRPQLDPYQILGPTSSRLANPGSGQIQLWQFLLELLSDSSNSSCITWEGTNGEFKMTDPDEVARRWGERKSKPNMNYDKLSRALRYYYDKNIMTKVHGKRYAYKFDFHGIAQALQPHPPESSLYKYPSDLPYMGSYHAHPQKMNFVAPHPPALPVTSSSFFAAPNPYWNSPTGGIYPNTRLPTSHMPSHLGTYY
# Procedure, shortened: as §1
# [5] = target: ELF1 (Homo sapiens, UniProt P32519 1-619); settings: protein: recombinant; tags: N-terminal GST; dsDNA, one strand shown
# Sequence of ELF1 (P32519 whole entry): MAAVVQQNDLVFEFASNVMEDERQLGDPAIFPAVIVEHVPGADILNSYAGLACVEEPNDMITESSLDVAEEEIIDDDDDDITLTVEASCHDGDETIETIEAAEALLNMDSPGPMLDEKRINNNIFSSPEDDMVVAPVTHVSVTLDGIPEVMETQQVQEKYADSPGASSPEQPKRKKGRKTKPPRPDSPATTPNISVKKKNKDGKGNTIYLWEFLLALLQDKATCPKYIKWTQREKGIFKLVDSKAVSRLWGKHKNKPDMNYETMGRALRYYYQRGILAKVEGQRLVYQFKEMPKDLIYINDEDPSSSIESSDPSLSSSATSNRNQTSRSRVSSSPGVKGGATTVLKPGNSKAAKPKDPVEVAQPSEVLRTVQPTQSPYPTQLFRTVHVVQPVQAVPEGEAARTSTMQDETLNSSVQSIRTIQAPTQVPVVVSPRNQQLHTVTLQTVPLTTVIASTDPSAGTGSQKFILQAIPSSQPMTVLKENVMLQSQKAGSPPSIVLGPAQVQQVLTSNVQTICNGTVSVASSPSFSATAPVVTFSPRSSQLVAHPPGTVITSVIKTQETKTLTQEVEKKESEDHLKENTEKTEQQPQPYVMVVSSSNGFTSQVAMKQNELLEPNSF
# Procedure, shortened: as §1
# [6] = target: T5, EHF (Homo sapiens, UniProt Q9NZC4 1-300); settings: protein: recombinant; tags: N-terminal GST; dsDNA, one strand shown
# T5 sequence: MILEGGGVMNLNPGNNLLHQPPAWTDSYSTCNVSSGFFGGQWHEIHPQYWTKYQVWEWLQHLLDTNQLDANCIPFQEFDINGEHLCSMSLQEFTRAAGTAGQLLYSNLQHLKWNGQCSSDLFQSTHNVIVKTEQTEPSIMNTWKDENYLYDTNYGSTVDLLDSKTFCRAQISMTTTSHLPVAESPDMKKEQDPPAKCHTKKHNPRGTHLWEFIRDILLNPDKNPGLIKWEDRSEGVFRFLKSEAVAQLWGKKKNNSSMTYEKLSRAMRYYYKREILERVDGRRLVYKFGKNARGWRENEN
# Procedure, shortened: as §1
# [7] = target: SPI1 (Homo sapiens, UniProt P17947 1-270); settings: protein: recombinant; tags: N-terminal GST; dsDNA, one strand shown
# Procedure, shortened: as §1
# [8] = target: SPIB (Homo sapiens, UniProt Q01892 1-262); settings: protein: recombinant; tags: N-terminal GST; dsDNA, one strand shown
# Sequence of SPIB (Q01892 whole entry): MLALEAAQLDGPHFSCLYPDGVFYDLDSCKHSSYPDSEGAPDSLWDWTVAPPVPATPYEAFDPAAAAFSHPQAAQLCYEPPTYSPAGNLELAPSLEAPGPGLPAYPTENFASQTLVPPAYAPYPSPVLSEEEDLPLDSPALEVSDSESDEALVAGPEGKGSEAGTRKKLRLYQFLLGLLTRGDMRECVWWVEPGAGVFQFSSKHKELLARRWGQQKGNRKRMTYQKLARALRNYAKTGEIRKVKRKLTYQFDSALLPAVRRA
# Procedure, shortened: as §1
# [9] = target: T6, ELK3 (Homo sapiens, UniProt P41970 1-407); settings: protein: recombinant; tags: N-terminal GST; dsDNA, one strand shown
# T6 sequence: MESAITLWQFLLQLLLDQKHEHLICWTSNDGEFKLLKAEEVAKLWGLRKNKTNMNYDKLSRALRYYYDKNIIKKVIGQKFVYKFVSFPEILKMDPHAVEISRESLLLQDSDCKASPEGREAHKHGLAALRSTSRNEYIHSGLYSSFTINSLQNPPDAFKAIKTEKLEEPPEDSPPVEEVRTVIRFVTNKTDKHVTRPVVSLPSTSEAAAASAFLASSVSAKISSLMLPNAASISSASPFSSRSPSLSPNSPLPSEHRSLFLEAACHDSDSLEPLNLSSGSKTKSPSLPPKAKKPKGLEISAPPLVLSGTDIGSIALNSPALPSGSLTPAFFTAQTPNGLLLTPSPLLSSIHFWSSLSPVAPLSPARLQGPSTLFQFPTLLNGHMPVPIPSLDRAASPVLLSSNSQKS
# Procedure, shortened: as §1
# [10] = target: T7, FEV (Homo sapiens, UniProt Q99581 1-238); settings: protein: recombinant; tags: N-terminal GST; dsDNA, one strand shown
# T7 sequence: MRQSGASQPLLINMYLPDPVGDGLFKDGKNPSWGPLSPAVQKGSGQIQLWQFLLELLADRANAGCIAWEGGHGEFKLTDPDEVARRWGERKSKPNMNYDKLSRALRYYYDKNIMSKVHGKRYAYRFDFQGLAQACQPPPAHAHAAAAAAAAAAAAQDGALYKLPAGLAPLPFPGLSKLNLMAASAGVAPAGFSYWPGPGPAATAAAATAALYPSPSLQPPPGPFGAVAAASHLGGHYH
# Procedure, shortened: as §1
# [11] = target: ETV5 (Homo sapiens, UniProt P41161 1-510); settings: protein: recombinant; tags: N-terminal GST; dsDNA, one strand shown
# Sequence of ETV5 (P41161 whole entry): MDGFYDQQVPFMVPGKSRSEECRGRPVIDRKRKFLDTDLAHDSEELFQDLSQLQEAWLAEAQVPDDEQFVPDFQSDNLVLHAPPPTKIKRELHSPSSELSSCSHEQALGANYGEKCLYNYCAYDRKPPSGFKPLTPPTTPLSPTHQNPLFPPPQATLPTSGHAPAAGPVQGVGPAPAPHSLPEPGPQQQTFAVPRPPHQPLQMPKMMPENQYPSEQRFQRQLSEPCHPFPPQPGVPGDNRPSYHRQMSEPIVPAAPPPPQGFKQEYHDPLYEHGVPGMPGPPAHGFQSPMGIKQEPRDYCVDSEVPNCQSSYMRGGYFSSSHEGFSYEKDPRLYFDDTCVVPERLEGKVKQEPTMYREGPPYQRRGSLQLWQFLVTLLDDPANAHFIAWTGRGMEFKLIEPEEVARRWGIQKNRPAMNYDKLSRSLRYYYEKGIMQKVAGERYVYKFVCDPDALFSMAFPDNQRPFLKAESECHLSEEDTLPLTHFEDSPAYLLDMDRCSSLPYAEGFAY
# Procedure, shortened: as §1
# [12] = target: HSF1 (Homo sapiens, UniProt Q00613 1-529); settings: protein: recombinant; tags: N-terminal GST; chain copies: 3; dsDNA, one strand shown
# Sequence of HSF1 (Q00613 whole entry): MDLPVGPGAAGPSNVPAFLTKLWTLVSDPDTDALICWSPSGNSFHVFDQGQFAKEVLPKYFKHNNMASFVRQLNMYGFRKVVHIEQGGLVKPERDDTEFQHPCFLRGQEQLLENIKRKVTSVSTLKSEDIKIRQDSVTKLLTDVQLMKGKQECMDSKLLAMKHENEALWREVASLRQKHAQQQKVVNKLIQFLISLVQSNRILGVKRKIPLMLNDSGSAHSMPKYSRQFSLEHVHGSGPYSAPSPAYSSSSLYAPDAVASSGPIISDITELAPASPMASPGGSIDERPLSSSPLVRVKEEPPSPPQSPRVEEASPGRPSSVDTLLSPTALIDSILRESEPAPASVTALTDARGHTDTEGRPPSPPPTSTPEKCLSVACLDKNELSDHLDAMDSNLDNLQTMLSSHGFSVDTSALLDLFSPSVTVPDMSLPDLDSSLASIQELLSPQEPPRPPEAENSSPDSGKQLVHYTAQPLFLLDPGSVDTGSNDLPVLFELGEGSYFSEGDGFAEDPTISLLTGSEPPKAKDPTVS
# Procedure, shortened: as §1
# [13] = target: T8, SPIC (Homo sapiens, UniProt Q8N5J4 1-248); settings: protein: recombinant; tags: N-terminal GST; dsDNA, one strand shown
# T8 sequence: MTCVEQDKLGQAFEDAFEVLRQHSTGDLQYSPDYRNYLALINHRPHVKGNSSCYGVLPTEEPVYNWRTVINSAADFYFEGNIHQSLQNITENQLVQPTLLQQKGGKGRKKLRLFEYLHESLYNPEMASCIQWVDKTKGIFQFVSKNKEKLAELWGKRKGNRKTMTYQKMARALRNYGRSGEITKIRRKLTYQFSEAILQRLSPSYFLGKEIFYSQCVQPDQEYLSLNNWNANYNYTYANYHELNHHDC
# Procedure, shortened: as §1
# [14] = target: ELF4 (Homo sapiens, UniProt Q99607 1-663); settings: protein: recombinant; tags: N-terminal GST; dsDNA, one strand shown
# Sequence of ELF4 (Q99607 whole entry): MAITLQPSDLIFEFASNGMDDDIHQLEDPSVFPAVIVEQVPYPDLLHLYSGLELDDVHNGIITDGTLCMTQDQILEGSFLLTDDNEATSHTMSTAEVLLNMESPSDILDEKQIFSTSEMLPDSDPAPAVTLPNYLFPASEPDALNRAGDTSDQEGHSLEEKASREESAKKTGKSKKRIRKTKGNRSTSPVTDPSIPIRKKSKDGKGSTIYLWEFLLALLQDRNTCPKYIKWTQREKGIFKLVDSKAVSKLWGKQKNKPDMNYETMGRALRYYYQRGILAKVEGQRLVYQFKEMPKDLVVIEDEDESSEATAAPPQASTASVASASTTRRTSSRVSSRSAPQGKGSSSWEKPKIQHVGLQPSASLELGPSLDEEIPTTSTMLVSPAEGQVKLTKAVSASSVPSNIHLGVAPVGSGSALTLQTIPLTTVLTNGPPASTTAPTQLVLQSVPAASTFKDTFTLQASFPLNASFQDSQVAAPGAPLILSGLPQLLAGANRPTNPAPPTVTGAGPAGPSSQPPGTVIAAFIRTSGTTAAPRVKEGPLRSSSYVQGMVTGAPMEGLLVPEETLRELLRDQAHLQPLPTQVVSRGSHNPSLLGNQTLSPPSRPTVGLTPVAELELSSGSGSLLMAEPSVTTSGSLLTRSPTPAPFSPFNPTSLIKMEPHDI
# Procedure, shortened: as §1
# [15] = target: T9, ELK4 (Homo sapiens, UniProt P28324-2 1-405); settings: protein: recombinant; tags: N-terminal GST; dsDNA, one strand shown
# T9 sequence: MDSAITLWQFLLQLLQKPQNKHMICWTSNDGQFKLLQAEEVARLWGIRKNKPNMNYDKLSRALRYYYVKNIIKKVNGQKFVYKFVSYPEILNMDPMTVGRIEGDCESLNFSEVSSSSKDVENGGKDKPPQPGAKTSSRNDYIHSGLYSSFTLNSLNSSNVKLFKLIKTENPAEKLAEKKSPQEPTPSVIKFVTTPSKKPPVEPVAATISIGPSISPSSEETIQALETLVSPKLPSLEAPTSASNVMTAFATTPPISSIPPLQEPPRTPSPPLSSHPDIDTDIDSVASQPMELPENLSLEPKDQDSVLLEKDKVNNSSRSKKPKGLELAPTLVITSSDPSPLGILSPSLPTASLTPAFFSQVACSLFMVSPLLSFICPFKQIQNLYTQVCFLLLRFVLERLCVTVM
# Procedure, shortened: as §1
# [16] = target: T10, ETV2 (Homo sapiens, UniProt O00321 1-342); settings: protein: recombinant; tags: N-terminal GST; dsDNA, one strand shown
# T10 sequence: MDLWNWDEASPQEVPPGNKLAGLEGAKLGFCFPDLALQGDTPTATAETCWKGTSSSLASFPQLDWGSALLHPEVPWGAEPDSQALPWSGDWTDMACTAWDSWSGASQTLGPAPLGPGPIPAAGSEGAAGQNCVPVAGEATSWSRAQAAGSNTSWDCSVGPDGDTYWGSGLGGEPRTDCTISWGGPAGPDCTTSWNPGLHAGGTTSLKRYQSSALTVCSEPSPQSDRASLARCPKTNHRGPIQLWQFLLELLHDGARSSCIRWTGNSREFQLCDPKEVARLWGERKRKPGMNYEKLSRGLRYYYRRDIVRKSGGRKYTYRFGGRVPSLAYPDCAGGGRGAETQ
# Procedure, shortened: as §1
# [17] = target: T11, ELF3 (Homo sapiens, UniProt P78545 1-371); settings: protein: recombinant; tags: N-terminal GST; dsDNA, one strand shown
# T11 sequence: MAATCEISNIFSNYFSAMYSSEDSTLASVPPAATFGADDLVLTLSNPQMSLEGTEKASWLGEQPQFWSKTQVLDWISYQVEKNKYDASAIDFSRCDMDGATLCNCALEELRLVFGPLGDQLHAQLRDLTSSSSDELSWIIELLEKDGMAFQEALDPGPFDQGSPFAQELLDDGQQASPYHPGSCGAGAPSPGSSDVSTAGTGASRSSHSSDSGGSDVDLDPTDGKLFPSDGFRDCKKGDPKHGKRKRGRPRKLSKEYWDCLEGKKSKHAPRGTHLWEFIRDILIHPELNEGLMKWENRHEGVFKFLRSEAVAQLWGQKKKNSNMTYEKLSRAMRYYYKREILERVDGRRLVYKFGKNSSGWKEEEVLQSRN
# Procedure, shortened: as §1
# [18] = target: CRX (Homo sapiens, UniProt O43186 1-299); settings: protein: recombinant; tags: N-terminal GST; dsDNA, one strand shown
# Sequence of CRX (O43186 whole entry): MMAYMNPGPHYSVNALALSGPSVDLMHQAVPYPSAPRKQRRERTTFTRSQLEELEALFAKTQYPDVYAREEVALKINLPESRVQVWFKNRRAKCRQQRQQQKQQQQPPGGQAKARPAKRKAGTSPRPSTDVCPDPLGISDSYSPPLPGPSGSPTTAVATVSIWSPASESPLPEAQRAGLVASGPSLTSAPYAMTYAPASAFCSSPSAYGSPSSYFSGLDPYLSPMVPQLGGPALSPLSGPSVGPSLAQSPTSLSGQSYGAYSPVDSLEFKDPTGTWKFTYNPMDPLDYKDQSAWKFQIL
# Procedure, shortened: as §1
# [19] = target: ETV1 (Homo sapiens, UniProt P50549 1-477); settings: protein: recombinant; tags: N-terminal GST; dsDNA, one strand shown
# Sequence of ETV1 (P50549 whole entry): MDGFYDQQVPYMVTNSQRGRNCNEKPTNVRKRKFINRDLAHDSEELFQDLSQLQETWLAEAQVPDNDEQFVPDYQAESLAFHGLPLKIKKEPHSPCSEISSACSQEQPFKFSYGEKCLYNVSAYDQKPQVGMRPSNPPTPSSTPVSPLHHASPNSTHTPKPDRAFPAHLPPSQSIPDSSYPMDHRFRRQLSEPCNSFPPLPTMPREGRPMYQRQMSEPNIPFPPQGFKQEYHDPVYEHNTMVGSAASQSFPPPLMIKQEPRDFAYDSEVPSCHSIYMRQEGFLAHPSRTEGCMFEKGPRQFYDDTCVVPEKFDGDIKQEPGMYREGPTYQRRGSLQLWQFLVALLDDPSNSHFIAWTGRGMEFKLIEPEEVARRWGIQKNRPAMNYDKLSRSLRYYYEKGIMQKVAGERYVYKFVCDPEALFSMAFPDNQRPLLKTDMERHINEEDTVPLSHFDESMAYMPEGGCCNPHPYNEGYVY
# Procedure, shortened: as §1
sequence,measurement,setting,value
GTACTT,binding signal,[1],"1.92 fold enrichment (6-mer frequency, TF over GST control)"
same,binding signal,[2],"2.32 fold enrichment (6-mer frequency, TF over GST control)"
same,binding signal,[3],"1.81 fold enrichment (6-mer frequency, TF over GST control)"
same,binding signal,[4],"1.88 fold enrichment (6-mer frequency, TF over GST control)"
same,binding signal,[5],"1.9 fold enrichment (6-mer frequency, TF over GST control)"
same,binding signal,[6],"1.96 fold enrichment (6-mer frequency, TF over GST control)"
same,binding signal,[7],"1.94 fold enrichment (6-mer frequency, TF over GST control)"
same,binding signal,[8],"1.78 fold enrichment (6-mer frequency, TF over GST control)"
same,binding signal,[9],"2.51 fold enrichment (6-mer frequency, TF over GST control)"
same,binding signal,[10],"2.21 fold enrichment (6-mer frequency, TF over GST control)"
same,binding signal,[11],"1.95 fold enrichment (6-mer frequency, TF over GST control)"
same,binding signal,[12],"1.35 fold enrichment (6-mer frequency, TF over GST control)"
same,binding signal,[13],"1.86 fold enrichment (6-mer frequency, TF over GST control)"
same,binding signal,[14],"1.86 fold enrichment (6-mer frequency, TF over GST control)"
same,binding signal,[15],"1.78 fold enrichment (6-mer frequency, TF over GST control)"
same,binding signal,[16],"1.88 fold enrichment (6-mer frequency, TF over GST control)"
same,binding signal,[17],"2.04 fold enrichment (6-mer frequency, TF over GST control)"
same,binding signal,[18],"1.6 fold enrichment (6-mer frequency, TF over GST control)"
same,binding signal,[19],"2.05 fold enrichment (6-mer frequency, TF over GST control)"
